Measurements from PubChem BioAssay AID1347165 (National Center for Advancing Translational Sciences (NCATS), 2019).
Screen size: about 220,000 compounds; about 5,700 (2.6%) were called active. Inconclusive results (about 18%) are left out. The call rests on the fitted dose curve; in most records, active means well fitted inhibition curve with a large enough effect; inconclusive means small, poorly fitted or top-dose-only effect; inactive means no such curve, though single readings can be large or run the other way. Shown is part of a subset that was picked to be rich in actives.

target: Lysine-specific demethylase 5B (Homo sapiens) (UniProt Q9UGL1); experiment: Primary screen for KDM5B Histone Demethylases FDH-coupled qHTS; conditions: FDH-coupled NADH fluorescence (FDH is formaldehyde dehydrogenase); series mostly up to 57.7 µM; activity change, negative = inhibition: at the top concentration; further: nearly all actives have a fitted effect of over 70% in size; on activity change, negative = inhibition: 0% is about no effect
Sequence (Q9UGL1 whole entry, looked up): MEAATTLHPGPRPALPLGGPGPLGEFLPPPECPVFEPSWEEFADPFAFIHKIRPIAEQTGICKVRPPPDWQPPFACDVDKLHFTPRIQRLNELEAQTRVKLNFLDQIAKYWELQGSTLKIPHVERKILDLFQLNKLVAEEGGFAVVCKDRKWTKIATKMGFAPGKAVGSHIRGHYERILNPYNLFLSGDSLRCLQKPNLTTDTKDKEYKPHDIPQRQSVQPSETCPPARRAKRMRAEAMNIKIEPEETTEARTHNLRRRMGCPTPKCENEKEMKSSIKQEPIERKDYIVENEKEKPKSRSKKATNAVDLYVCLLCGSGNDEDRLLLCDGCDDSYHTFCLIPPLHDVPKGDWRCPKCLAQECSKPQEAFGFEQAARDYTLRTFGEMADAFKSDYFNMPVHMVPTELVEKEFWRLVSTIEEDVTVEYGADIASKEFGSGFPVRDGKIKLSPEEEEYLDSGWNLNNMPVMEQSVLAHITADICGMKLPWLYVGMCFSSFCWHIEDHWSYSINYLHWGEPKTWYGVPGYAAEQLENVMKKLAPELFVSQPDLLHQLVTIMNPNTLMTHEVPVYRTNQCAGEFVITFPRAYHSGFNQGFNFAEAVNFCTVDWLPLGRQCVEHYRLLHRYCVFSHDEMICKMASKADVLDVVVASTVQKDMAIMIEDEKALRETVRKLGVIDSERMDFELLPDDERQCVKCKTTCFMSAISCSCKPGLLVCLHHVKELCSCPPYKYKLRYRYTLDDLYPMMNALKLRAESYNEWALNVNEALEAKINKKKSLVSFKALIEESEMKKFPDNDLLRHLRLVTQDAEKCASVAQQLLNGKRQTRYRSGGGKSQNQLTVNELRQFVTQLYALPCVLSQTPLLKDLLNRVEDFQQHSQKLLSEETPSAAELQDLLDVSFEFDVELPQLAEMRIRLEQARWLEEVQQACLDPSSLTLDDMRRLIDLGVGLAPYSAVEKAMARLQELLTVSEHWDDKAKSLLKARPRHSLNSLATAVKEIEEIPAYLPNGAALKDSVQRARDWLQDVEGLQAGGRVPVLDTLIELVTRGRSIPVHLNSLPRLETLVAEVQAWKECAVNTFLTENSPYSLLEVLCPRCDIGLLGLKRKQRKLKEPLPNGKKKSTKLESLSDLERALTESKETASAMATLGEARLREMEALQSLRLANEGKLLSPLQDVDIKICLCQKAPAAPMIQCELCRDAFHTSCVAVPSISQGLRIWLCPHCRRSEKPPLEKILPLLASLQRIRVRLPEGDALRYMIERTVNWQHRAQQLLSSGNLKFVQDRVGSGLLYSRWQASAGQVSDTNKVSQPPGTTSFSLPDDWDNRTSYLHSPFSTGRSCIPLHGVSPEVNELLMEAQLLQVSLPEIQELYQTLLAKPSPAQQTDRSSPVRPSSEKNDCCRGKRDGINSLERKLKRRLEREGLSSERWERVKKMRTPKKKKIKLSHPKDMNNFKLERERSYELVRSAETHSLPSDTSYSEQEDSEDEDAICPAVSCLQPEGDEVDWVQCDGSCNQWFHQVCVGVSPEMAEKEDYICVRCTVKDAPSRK
How it was run: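 Coupled FDH/NAD⁺ fluorescence readout. KDM5BΔAP 200 nM final; compound titration, 10 min RT preincubation; substrate mix 12.5 µM H3K4me3, 25 µM 2-OG, 50 µM Fe(II), 100 µM ascorbate, 0.25 mM NAD⁺, 0.25 U/mL FDH; ΔRFU over 30 min.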
Potency means the concentration at half of the fitted maximal effect.

| Compound | activity change, negative = inhibition | Potency |
| --- | --- | --- |
| O=C(NCc1ccc(F)cc1F)c1nnn2c1COC(c1ccc(Br)cc1)C2 (stereo not drawn) | -7.79% (inactive) |  |
| O=C(CN1CCCCCC1)Nc1ccc(Cl)cc1F | -11.6% (inactive) |  |
| O=C(c1ccccc1F)N1CCN(C(=O)c2c[nH]c3ccccc23)CC1 | 10.4% (inactive) |  |
| O=C(NC1CCCCC1)N1CCCCCC1c1nc(-c2cccnc2)no1 (stereo not drawn) | -5.27% (inactive) |  |
| Cc1ccc(Nc2nnc(-c3ccc(C)c(S(N)(=O)=O)c3)c3ccccc23)c(C)c1 | -1.74% (inactive) |  |
| O=C(NC1CC1)c1ccc2c(c1)C1(CCN(CC3CC3)C1)CN2Cc1ccccc1 (stereo not drawn) |  | 31.6 µM (active) |
| COc1cccc(CC(=O)NC2CCN(c3cc(-c4ccc(F)cc4)[nH]n3)C2)c1 (stereo not drawn) |  | 7.94 µM (active) |
| COc1ccc(OCC2(C)COc3ccc(C(=O)Nc4cccnc4)cc3N2)cc1 (stereo not drawn) |  | 31.6 µM (active) |
| Cc1ccccc1NC(=S)NNC=O | 26.2% (inactive) |  |
| CCCc1nnc2sc(-c3ccc4c(c3)OCCO4)nn12 | 109% (inactive) |  |
| CCc1c(C)sc(NC(=O)c2cccc(Br)c2)c1C#N | -22.5% (inactive) |  |
| COc1ccc(Nc2ccccc2)cc1 | -15% (inactive) |  |
| Cc1[nH]c2ccc(C(=O)N3CCN(C)CC3)cc2c1C | 16.8% (inactive) |  |
| COCCN1C(=O)c2cccn2CC1CNC(=O)c1ccccc1F (stereo not drawn) | -17.1% (inactive) |  |
| O=C(Cn1cnc2c(Cl)cc(Cl)cc2c1=O)N(C1CCCC1)C1CCS(=O)(=O)C1 (stereo not drawn) | 11.5% (inactive) |  |
| Cn1nc(C(=O)Nc2nc(-c3cc(F)ccc3F)cs2)c2ccccc2c1=O | 10.3% (inactive) |  |
| CCOC(=O)C(=O)Nc1ccc(C(=O)OC)cc1 | 23.4% (inactive) |  |
| CCN1C(=O)C2CC3(CCN(C(=O)c4nccn4C)CC3)CN2C1=O (stereo not drawn) | -0.431% (inactive) |  |
| COc1ccccc1C(=O)N1CCC2(C1)C(=NC1CCCCC1)NC(=O)N2c1cccnc1 (stereo not drawn) | 22.3% [at 115 µM] (inactive) |  |
| COc1ccccc1-c1cc(-c2cn[nH]c2)c2cncn2c1 | -2460% [at 115 µM] (inactive) |  |
| Cc1ccc(CN2CCNC(=O)C2CC(=O)NC2(CO)CCCC2)cc1 (stereo not drawn) | -28.9% (inactive) |  |
| COc1cccc(-c2cn3c(n2)N(C(=O)Cc2ccccc2)CCC3)c1 | -20.8% (inactive) |  |
| COCCOc1ccc(-c2noc([C@@H]3CCCN3Cc3cccnc3)n2)cn1 | -24.5% [at 86.2 µM] (inactive) |  |

| Compound | activity change, negative = inhibition | Potency |
| --- | --- | --- |
| CCc1noc(-c2cn(C3CCN(C(=O)c4cccc(OC)c4)C3)nn2)n1 (stereo not drawn) | -12.9% (inactive) |  |
| CCc1ccc(NC(=O)Cn2ccn3nc4c(c3c2=O)CCCC4)cc1 |  | 20 µM (active) |
| O=C(NCc1ccccn1)c1ccc2nccn2c1 |  | 31.6 µM (active) |
| O=C(c1cc(-c2ccccc2)n[nH]1)N1CCN(c2ncccn2)CC1 | -21.9% (inactive) |  |
| O=C(OCc1nc2ccccc2o1)c1ccccc1Br | 8.02% (inactive) |  |
| O=C(c1cccc2[nH]ccc12)N1C[C@@H](CO)[C@H](c2ccccn2)C1 |  | 17.8 µM (active) |
| COc1ccccc1N1CCN(C(=O)C2CCCN(C(=O)c3ccccc3)CCC(=O)NCC2)CC1 (stereo not drawn) | -0.385% (inactive) |  |
| COc1ccc(CC(=O)NC[C@@H]2C=C(C)[C@H](Cc3nc4ccncc4[nH]3)C[C@H]2C(C)C)cc1 | -10.4% (inactive) |  |
| Cc1cnc(C)c(N2CCN(C(=O)C3CCC(=O)N(CCc4cccc(F)c4)C3)CC2)n1 (stereo not drawn) | 0.442% (inactive) |  |
| Cc1ccc(C(=O)NC2CCN(c3cnn(CC4CC4)c(=O)c3)CC2)c(C)c1 | -10.1% (inactive) |  |
| O=C(NCCc1ccc(Cl)cc1)c1ccc2nccn2c1 |  | 112 µM (active) |
| O=C(c1cccnc1)N1CCC(Cc2nc(C3CCOCC3)no2)CC1 | -22.2% (inactive) |  |
| CC(C)CC(=O)N1CCN(c2nnc3ccccn23)CC1 |  | 28.2 µM (active) |
| Cc1cc(C)c(-c2cc(C(=O)Nc3ccccc3C(F)(F)F)[nH]n2)c(O)c1 | -15.4% (inactive) |  |
| Cn1cc(S(=O)(=O)N2CCC(C(=O)Nc3ccc(OC(F)F)c(Cl)c3)CC2)cc1C(N)=O | 4.62% (inactive) |  |
| O=C1c2cnc(-c3ccc(Cl)cc3)nc2OCCN1Cc1ccccc1 | -17.4% [at 86.2 µM] (inactive) |  |
| O=C(COc1ccc2c(=O)c(-c3ccccc3)coc2c1)N1CCN(c2ccccn2)CC1 | -1.74% (inactive) |  |
| Oc1ccc(-c2nc3ccc(Cl)cn3c2Nc2ccc3c(c2)OCO3)cc1 | 61.4% (inactive) |  |
| Cn1c(=O)c2c(nc(NCc3cccs3)n2Cc2ccc(F)cc2)n(C)c1=O | 12.8% (inactive) |  |
| O=C(NCc1ccccc1C(F)(F)F)c1cc2n(n1)CC(c1ccc3c(c1)OCO3)OC2 (stereo not drawn) |  | 31.6 µM (active) |
| Cc1ccc2c(COC(=O)COc3ccc(C)c(C)c3)cc(=O)oc2c1 | 9.56% (inactive) |  |
| Cc1ccc(NC(=O)c2cn3c4c(ccc(Cl)c4c2=O)OC(C)C3)cc1C (stereo not drawn) | -4.86% (inactive) |  |
| Cc1cccc2nnc(N3CCN(C(=O)c4ccc(F)c(F)c4)CC3)n12 |  | 28.2 µM (active) |

| Compound | activity change, negative = inhibition | Potency |
| --- | --- | --- |
| Oc1ccc(/C=C(/Cl)c2ncc(-c3ccc(F)cc3)o2)cc1 | -3.78% (inactive) |  |
| N#CC(C#N)=C(Nc1ccc(Oc2ccccc2)cc1)C(F)(F)C(F)(F)F | -11.9% (inactive) |  |
| Cc1ccc2[nH]cc(CCNC(=O)c3ccccc3C)c2c1 | 6.05% (inactive) |  |
| O=C(CCNc1cnc2cnccn12)NC1CCN(Cc2ccccc2)CC1 |  | 22.4 µM (active) |
| O=C(c1ccccc1)c1ccc(C2CC2)cc1 | 10.3% (inactive) |  |
| Cc1noc(C)c1COc1ccc(C(=O)NCCOc2ccccc2)cc1 | 22.7% (inactive) |  |
| Cc1ccc2cc(C(=O)NCc3ccc(N4CCCC4)nc3)c(C)nc2c1 | -7.88% (inactive) |  |
| O=C(Nc1ccc(Cl)cc1)C1CCN(C(=O)c2ncn3c2COC(c2ccc(F)cc2)C3)CC1 (stereo not drawn) | 14% (inactive) |  |
| FC(F)(F)c1cccc(-c2cc(C3=CCOCC3)c3cncn3c2)c1 |  | 35.5 µM (active) |
| CCCCN(CCCC)c1nc2ccccc2nc1C(C#N)C(=O)OC(C)C (stereo not drawn) | -8.23% (inactive) |  |
| c1ccc(-c2noc(-c3ccccc3OC3CCNC3)n2)cc1 (stereo not drawn) |  | 20 µM (active) |
| COc1ccc(CN(C)C(=O)c2nn(C)c(=O)c3ccccc23)cc1F | -16.1% (inactive) |  |
| COCC1CCN(C(=O)c2ccc3oc(Cc4ccccc4)nc3c2)C1 (stereo not drawn) | 30.4% (inactive) |  |
| CC(C)c1nc(CNC(=O)c2ccc(N(C)C)nc2)no1 | -12.7% (inactive) |  |
| Cc1cccc(N2CCN(C(=O)c3cc4n(n3)CC(c3ccc(Cl)cc3)OC4)CC2)c1 (stereo not drawn) | -37.5% (inactive) |  |
| Cc1cc(Nc2ccccc2)n2nc(Cc3ccc(Cl)cc3)nc2n1 | 19.8% (inactive) |  |
| Cc1cccnc1C(=O)N[C@@H]1CN(c2ncccn2)C[C@H]1CO |  | 20 µM (active) |
| O=C(Nc1ccc(F)cc1)C1=C(N2CCCC2)c2ccccc2S1(=O)=O | -3.03% (inactive) |  |
| N#C/C(=C\c1ccc(-c2cc(Cl)ccc2Cl)o1)c1nc2ccccc2[nH]1 | 13.2% (inactive) |  |
| O=C(CCn1cccn1)N[C@@H]1CN(Cc2ccccc2)C[C@H]1CO | 14.5% (inactive) |  |
| C=CCN(CC=C)S(=O)(=O)c1cccc2nsnc12 | -8.56% (inactive) |  |
| CCOc1ccccc1CN1CCC2(CCN(C(=O)c3cccc(Cl)c3)CC2)Oc2ccccc21 |  | 25.1 µM (active) |
